CHX counter: Cycloheximide Counterscreen for Small Molecule Inhibitors of Shiga Toxin; cell reporter, cycloheximide protein synthesis inhibition counterscreen; max response, %; 12% of 300,000 active; in the data active = max response mostly above about 13%, no sharp cut-off; inactive = mostly below about 14%; also: read at 38.3 µM for the half of the compounds with a filed dose
Shiga inhibitor: A qHTS for Small Molecule Inhibitors of Shiga Toxin; Vero cells, Shiga toxin protein synthesis inhibition reporter; inhibition, % at 38.7 µM; 9.2% of 290,000 active; in the data active = inhibition mostly above about 28%, no sharp cut-off; inactive = mostly below about 43%
LmPK inh: qHTS Assay for Inhibitors of Leishmania Mexicana Pyruvate Kinase (LmPK). Q27686. purified LmPK, Kinase-Glo ATP luminescence, 1 h. Potency, µM (series often up to 57.5 µM), most hits filed as inhibitors. 0.37% of 290,000 active. AID 1721, 2009
Target sequence (Q27686 whole entry, looked up): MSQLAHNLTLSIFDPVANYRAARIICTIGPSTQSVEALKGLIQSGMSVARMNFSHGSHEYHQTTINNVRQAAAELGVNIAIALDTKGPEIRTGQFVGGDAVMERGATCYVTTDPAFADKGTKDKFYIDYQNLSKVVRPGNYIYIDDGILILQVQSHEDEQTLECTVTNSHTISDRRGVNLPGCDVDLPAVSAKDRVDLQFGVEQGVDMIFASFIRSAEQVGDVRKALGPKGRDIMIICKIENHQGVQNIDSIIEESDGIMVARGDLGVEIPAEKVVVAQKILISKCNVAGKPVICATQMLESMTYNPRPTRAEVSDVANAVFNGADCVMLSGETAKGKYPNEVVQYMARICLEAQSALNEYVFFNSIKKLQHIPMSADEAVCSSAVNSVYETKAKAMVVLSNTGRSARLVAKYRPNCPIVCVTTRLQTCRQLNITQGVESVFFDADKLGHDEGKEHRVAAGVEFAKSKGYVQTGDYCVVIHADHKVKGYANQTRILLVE
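Kinase-Glo luminescence read after 1 h RT reaction of 0.1 nM LmPK with 0.5 mM PEP and 0.1 mM ADP. Activity scaled between uninhibited and enzyme-free controls.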
FBPA Giardia inh: qHTS Assay for Inhibitors of Fructose-1,6-bisphosphate Aldolase from Giardia Lamblia. purified Giardia FBPA. A8B2U2. Potency, µM (top dose mostly 59.6 µM), actives largely listed as inhibitors. 0.71% of 290,000 active. AID 2451, 2010; also: nearly all actives have a fitted effect of over 55% in size
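40 nM FBPA preincubated 10 min at RT with compound (up to 57.5 uM final), then substrate plus GAPDH/TPI/NAD/arsenate coupling and diaphorase/resazurin added. Fluorescence read after 20 min at RT, 525/598 nm.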
RE007 growth inh: qHTS Assay for Inhibitors of the HIV-1 protein Vpr; AID 651644, 2012; 0.21% of 360,000 active; S. pombe RE007 Vpr strain, BacTiter-Glo ATP luminescence, 24 h; Potency, µM (doses to about 92.2 µM), actives largely listed as inhibitors; active = well fitted falling curve with a large enough effect; inconclusive = small, poorly fitted or top-dose-only effect; inactive = no such curve, though single readings can be large or run the other way; also: nearly all actives have a fitted effect of over 50% in size
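Fission yeast strain RE007, carrying one chromosomally integrated HIV-1 vpr copy, was seeded at OD 0.01 in PMG+AL medium with 23 nL pinned compound. After 24 h at 30 °C and 99% humidity, viability was read by BacTiter-Glo luminescence.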
Tb PYK inh: qHTS of Trypanosoma Brucei Inhibitors; 0.12% of 410,000 active; pyruvate kinase (Trypanosoma brucei), Q57TT1; TbPYK enzyme, Kinase-Glo Plus ATP luminescence, 45 min; AID 624173, 2012; Potency, µM (series often up to 76.8 µM), usual class: inhibitors; also: nearly all actives have a fitted effect of over 50% in size
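Glycolytic pyruvate kinase of T. brucei was incubated with substrate, test compound and 130 uM ADP for 45 minutes at room temperature. Luminescent Kinase-Glo Plus signal was measured after 10 minutes.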
Of the large screens only hits and unclear results are named; the others gave an inactive call. The sample as a whole holds a higher share of hits than the screen did. Unless noted, calls follow the shape of the dose curve; as a rule, active = well fitted curve in the direction sought with a large enough effect; inconclusive = small, poorly fitted or top-dose-only effect, or another doubt; inactive = no such curve, though single readings can be large; an effect the other way counts as inactive or inconclusive.

CCCN(C(=O)c1ccco1)c1nnc(-c2ccccc2C)s1	CHX counter 94, Shiga inhibitor 132
Cn1c(=O)c2[nH]c(=S)n(Cc3ccccc3)c2n(C)c1=O	Tb PYK inh 16µM (no result: CHX counter, Shiga inhibitor, LmPK inh, FBPA Giardia inh)
CCOC(=O)c1oc2ccc(CNCCO)c(Cl)c2c1C	CHX counter 40, Shiga inhibitor 82
O=C(NN=C1CCCC1)c1cc(Br)ccc1O	CHX counter 23.0
CC(=O)c1cnc(-c2ccccc2Cl)s1	RE007 growth inh inconclusive
CC1CCCC(NC(=O)CN2C(=O)NC(C)(c3cc(F)ccc3F)C2=O)C1C (centres undefined)	none (no result: CHX counter, Shiga inhibitor, LmPK inh, FBPA Giardia inh)
CCC(C)NC(=O)Cn1ccc2cc(S(=O)(=O)N3CCCCC3)ccc21 (centres undefined)	none (no result: CHX counter, Shiga inhibitor, LmPK inh, FBPA Giardia inh, RE007 growth inh)
O=C(NCCc1ccc(Cl)cc1)C1CCN(C(=O)c2ccc(F)cc2)CC1	none
CCN1CC(CN(C)Cc2nc(-c3ccc(C(F)(F)F)cc3)oc2C)CC1=O (centres undefined)	none
Nn1c(COc2ccccc2)nc2ccccc2c1=O	CHX counter 48, Shiga inhibitor 57
Oc1cccc(Nc2ncnc3c2oc2ccccc23)c1	CHX counter 50, Shiga inhibitor 93
COc1cc(/C=C(/C#N)c2ccccc2F)ccc1OCc1ccccc1	CHX counter 34, Shiga inhibitor 53
O=C(CCN1CCCC1=O)NC1CCCc2c1cnn2-c1ccc(F)cc1F (centres undefined)	CHX counter 15
CN(C(=O)COc1ccc(Oc2ccccc2)cc1)C1CCS(=O)(=O)C1 (centres undefined)	none (no result: FBPA Giardia inh)
Cc1ccccc1C(=O)OCc1cc(=O)n2nc(C3CC3)sc2n1	none (no result: CHX counter, Shiga inhibitor, LmPK inh, FBPA Giardia inh, RE007 growth inh)
Cc1cc(NC(=O)CSc2ccc(-c3cccc([N+](=O)[O-])c3)nn2)no1	none
O=C(CSc1nc(-c2ccccc2Cl)ns1)NCc1ccc2c(c1)OCO2	none
CCOC(=O)C1CCCN(C(=O)c2ccc3oc(Cc4ccccc4)nc3c2)C1 (centres undefined)	CHX counter 48.5, Shiga inhibitor 75.8 (no result: FBPA Giardia inh)
CCc1nc(Nc2ccccc2F)c2oc3ccccc3c2n1	none
Cc1ccc(CN(Cc2cccn2-c2nnc(N3CCCC3=O)s2)C(=O)Nc2ccccc2Cl)cc1	none (no result: CHX counter, Shiga inhibitor, LmPK inh, FBPA Giardia inh, RE007 growth inh)
COc1ccccc1C1=NOC(CN2C(=O)c3ccccc3S2(=O)=O)C1 (centres undefined)	CHX counter 53, Shiga inhibitor 146
Clc1ccc(CSc2cc3c(nn2)-c2ccccc2CC3)cc1	CHX counter 15
CN(C)c1ccc(C(=S)N2CCCCC2)cc1	CHX counter 23, Shiga inhibitor 37
COc1ccc(C(=O)N2CCCC(CCC(=O)NCc3ccc(F)c(F)c3)C2)o1 (centres undefined)	CHX counter 26, Shiga inhibitor 94
COc1cccc(C2c3[nH]c4ccccc4c3CCN2C(=O)c2ccccc2F)c1OC (centres undefined)	none
CC(=O)Nc1ccc(C(=O)N/N=C/c2cccnc2)cc1	none
CCC(=O)N1c2ccccc2-c2nnc(SC)nc2OC1c1ccc(N(C)C)cc1 (centres undefined)	none
Cc1ccc(C)c(SCC(=O)c2ccc[nH]2)c1	CHX counter 42, Shiga inhibitor 56
COc1ccc(O)c(C(=O)c2cnc3onc(C)c3c2)c1	CHX counter 21
CC(=NCc1ccco1)c1c(C)[nH]n(-c2nc3ccccc3s2)c1=O	CHX counter 48, Shiga inhibitor 56, RE007 growth inh inconclusive
COc1cccc(NC(=O)Nc2ccc3nc(C)c(C)nc3c2)c1	none
Cc1c(OCc2ccccc2)c(=O)ccn1Cc1ccccc1	CHX counter 11.1
COc1ccc(C(=O)Nc2ccc(N3CCCC3)cc2)cc1	none
Cc1ccc(C(CNS(=O)(=O)c2cc(F)ccc2F)N2CCN(C)CC2)cc1 (centres undefined)	none (no result: CHX counter, Shiga inhibitor, LmPK inh, FBPA Giardia inh)
c1ccc2c(c1)oc1c(Nc3ccc4c(c3)OCO4)ncnc12	CHX counter 45, Shiga inhibitor 100
CN(CC(=O)Nc1ccc(N2CCOCC2)cc1)C(=O)CCNC(=O)c1ccc(Br)cc1	none (no result: CHX counter, Shiga inhibitor, LmPK inh, FBPA Giardia inh)
CC(O)c1nc2ccccc2n1Cc1nnc(-c2ccc(Cl)cc2)o1 (centres undefined)	CHX counter 21
CC1CCc2c(sc3nc(SCC(=O)NCc4ccco4)nc(N)c23)C1 (centres undefined)	CHX counter 16.6
Cc1ccc(NC(=O)Nc2nnc(Cc3ccc(F)cc3)s2)cc1	Shiga inhibitor 42
COc1cccc(C(=O)Nc2nnc(-c3ccc(Cl)cc3)o2)c1	FBPA Giardia inh inconclusive
COc1ccccc1N1CCN(/N=C/C=C/c2ccccc2[N+](=O)[O-])CC1	Shiga inhibitor 66.7
O=C(Nc1sc2c(c1C(=O)NCc1ccco1)CCCC2)c1ccc2c(c1)OCO2	CHX counter 44, Shiga inhibitor 89
COc1ccc(/C=C/C(=O)NC(=S)Nc2ccc(Br)cn2)cc1	CHX counter 11
CN(C(=O)COc1ccc(Cl)cc1Br)C1CCCCC1	CHX counter 45.3, Shiga inhibitor 71.9
Cc1cccc2c1-c1sc(C(=O)N3CCCCC3)cc1CO2	CHX counter 30.2, Shiga inhibitor 40.5
O=C1NC(=O)N(c2ccc3c(c2)OCO3)C(=O)/C1=C/c1cccs1	Shiga inhibitor 49, Tb PYK inh inconclusive
Cc1ccc(NC(=O)c2ccccc2-c2ccccc2C(=O)O)cc1	none
c1ccc2c(c1)oc1c(NCCN3CCOCC3)ncnc12	none
Clc1ccc(-n2ncc3c(NCc4cccs4)ncnc32)cc1	none (no result: Tb PYK inh)
CCOC(=O)C(C)Sc1nc(=O)n2cc(C)ccc2n1 (centres undefined)	none
CCCCn1nnnc1SCC(=O)Nc1ccc2c(c1)OCCO2	none
CCOc1cc(-c2nc3ccccc3s2)ccc1O	CHX counter 56, Shiga inhibitor 65
O=C(c1ccc(Cl)s1)N1CCc2ccccc21	CHX counter 35.8, Shiga inhibitor 81.6, RE007 growth inh inconclusive
CCCS(=O)(=O)Nc1cccc(-c2cn3c(n2)SCC3)c1	none
CCOC(=O)N1CCN(C(=O)c2ccc3oc(CCCc4ccccc4)nc3c2)CC1	CHX counter 39.3, Shiga inhibitor 80.5 (no result: FBPA Giardia inh)
CCOC(=O)N1CCN(c2ccncc2S(=O)(=O)N2CCCCC2)CC1	none (no result: FBPA Giardia inh)
O=C1c2ccccc2-c2nc3ccccc3nc21	CHX counter 29, LmPK inh inconclusive, RE007 growth inh inconclusive
CN(CC(=O)Nc1ccc(F)cc1)C(=O)CN1C(=O)NC(CCc2ccccc2)C1=O (centres undefined)	none (no result: CHX counter, Shiga inhibitor, LmPK inh, FBPA Giardia inh)
COC(=O)c1ccccc1SCc1csc(C)n1	none
O=C(CSc1ncc(-c2ccc(Cl)cc2)[nH]1)Nc1ccccc1F	none (no result: CHX counter, Shiga inhibitor, LmPK inh, FBPA Giardia inh, RE007 growth inh)
CCCCNC(=O)c1cc2cc(CC)ccc2[nH]1	CHX counter 14
COc1cc(CC(=O)OCC(=O)N2CCCCC2)cc(OC)c1OC	none
